Source: PubChem BioAssay (NCI)
This is part of a sample that, as a whole, favours compounds with a hit. Of some 83,000 tested, about 20% had one in any assay.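 A percent growth of 40 corresponds to 60% growth inhibition; 0 means no net growth; -100 means all cells died. Active threshold: below 10.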 Calls of active or inactive are those of the source.

Tests used:
Test in all cases: NCI-60 one-dose screen, 48 h (100 = growth as untreated, 0 = no growth, -100 = all killed)
Conditions in all cases: 10 µM unless noted
NCI-H23 lung = test system: NCI-H23 lung
NCI-H226 lung = test system: NCI-H226 lung
NCI-H322M lung = test system: NCI-H322M lung
HOP-62 NSCLC = test system: HOP-62 NSCLC
NCI-H460 lung = test system: NCI-H460 lung
HOP-92 NSCLC = test system: HOP-92 NSCLC
NCI-H522 lung = test system: NCI-H522 lung
A549/ATCC NSCLC = test system: A549/ATCC NSCLC
786-0 renal = test system: 786-0 renal
COLO 205 colon = test system: COLO 205 colon

Measured: growth

COc1ccc(Nc2ncccc2NC(=O)c2cn(Cc3cccc(Oc4ccccc4)c3)nn2)cc1
inactive: NCI-H23 lung 91.8% | NCI-H226 lung 93.8% | NCI-H322M lung 82.9% | HOP-62 NSCLC 106% | NCI-H460 lung 96.5% | HOP-92 NSCLC 99.6% | NCI-H522 lung 77.8% | A549/ATCC NSCLC 80.2% | 786-0 renal 102% | COLO 205 colon 102%

Cn1cc(-c2[nH]c3cc(NC(=O)[C@H](N)C4CCCCC4)cc4c3c2C=NNC4=O)cn1
active: NCI-H23 lung -12.7% | HOP-62 NSCLC -11.3% | HOP-92 NSCLC -25.2% | NCI-H522 lung -66% | 786-0 renal -18.9% | COLO 205 colon -78.4%
inactive: NCI-H226 lung 26.1% | NCI-H322M lung 16.1% | NCI-H460 lung 11.6% | A549/ATCC NSCLC 14%

COc1ccc(-c2cc3c(oc2=O)-c2ccccc2OC3OC(C)=O)cc1 (stereo not given)
inactive: NCI-H23 lung 93.4% | NCI-H226 lung 94.3% | NCI-H322M lung 100% | HOP-62 NSCLC 98.8% | NCI-H460 lung 104% | HOP-92 NSCLC 83.5% | NCI-H522 lung 88% | A549/ATCC NSCLC 93.3% | 786-0 renal 91.3% | COLO 205 colon 97.4%

Cc1cc(Nc2cc(N3CCN(C)CC3)nc(Sc3ccc(NC(=O)C4CC4)cc3)n2)n[nH]1
inactive: NCI-H23 lung 38.2% | NCI-H226 lung 36.3% | NCI-H322M lung 58.8% | HOP-62 NSCLC 18.4% | NCI-H460 lung 14.1% | HOP-92 NSCLC 12.1% | NCI-H522 lung 24.1% | A549/ATCC NSCLC 20.6% | 786-0 renal 48.4%
active: COLO 205 colon -29.3%

CCc1cc2c(c3ccc(C(=O)CBr)cc13)CCCC2
inactive: NCI-H23 lung 89.1% | NCI-H226 lung 92.2% | NCI-H322M lung 77.5% | HOP-62 NSCLC 91.6% | NCI-H460 lung 109% | HOP-92 NSCLC 109% | NCI-H522 lung 88.3% | A549/ATCC NSCLC 93% | 786-0 renal 99.7% | COLO 205 colon 102%

Cc1oc2c(C(=O)N/N=C\c3ccc(O)cc3O)c[nH]c2c1C
inactive: NCI-H23 lung 40.7% | NCI-H226 lung 28.8% | NCI-H322M lung 26.3% | HOP-62 NSCLC 20.9% | HOP-92 NSCLC 13.4% | NCI-H522 lung 16.1% | A549/ATCC NSCLC 12.7%
active: NCI-H460 lung 4.29% | 786-0 renal 5.43% | COLO 205 colon 8.96%

Nc1nc(Nc2ccccc2)c(C=Nc2ccccc2)c(=O)[nH]1
inactive: NCI-H23 lung 88.5% | NCI-H226 lung 86.5% | NCI-H322M lung 93.3% | HOP-62 NSCLC 73.7% | NCI-H460 lung 102% | HOP-92 NSCLC 66.8% | NCI-H522 lung 57.9% | A549/ATCC NSCLC 89.6% | 786-0 renal 93.5% | COLO 205 colon 107%

Clc1nc(Cl)c2ncn(C/C=C\Cn3cnc4c(Cl)nc(Cl)nc43)c2n1
inactive: NCI-H322M lung 21.4% | HOP-62 NSCLC 23.4%
active: NCI-H23 lung 9.28% | NCI-H226 lung -59.2% | NCI-H460 lung 3.79% | HOP-92 NSCLC -34.2% | NCI-H522 lung -76.7% | A549/ATCC NSCLC -7.32% | 786-0 renal -9.15% | COLO 205 colon -41.1%

Nc1nc(N)c2cc(CNc3ccc(C(=O)NC(CC(=O)O)C(=O)O)cc3)ccc2n1 (stereo not given)
inactive: NCI-H23 lung 17.7% | NCI-H226 lung 23.2% | NCI-H322M lung 66.7% | HOP-62 NSCLC 19.7% | NCI-H460 lung 11.5% | HOP-92 NSCLC 48.5% | NCI-H522 lung 34.3% | 786-0 renal 15.8% | COLO 205 colon 51.9%
active: A549/ATCC NSCLC -32.8%

COc1cc(-c2cc(-c3ccc(Nc4ccnc5cc(Cl)ccc45)cc3)nc(N3CCOCC3)n2)cc(OC)c1OC
inactive: NCI-H226 lung 92.3% | NCI-H322M lung 28.9% | HOP-92 NSCLC 85.8% | COLO 205 colon 32.4%
active: NCI-H23 lung 0.48% | HOP-62 NSCLC -39.1% | NCI-H460 lung -43.9% | NCI-H522 lung -23.7% | A549/ATCC NSCLC -30.7% | 786-0 renal -65.5%

COc1cc(Nc2ncc3c(n2)-c2ccc(Cl)cc2C(c2c(F)cccc2OC)=NC3)ccc1C(=O)O
inactive: NCI-H23 lung 77.6% | NCI-H226 lung 63.2% | NCI-H322M lung 90.4% | HOP-62 NSCLC 50.2% | NCI-H460 lung 30.7% | HOP-92 NSCLC 115% | NCI-H522 lung 53.5% | A549/ATCC NSCLC 54.2% | 786-0 renal 89.1%
active: COLO 205 colon 8.87%

Fc1ccc(NCc2cn(-c3ccccc3)nc2-c2ccc(OCc3ccccc3)cc2)cc1Cl
inactive: NCI-H23 lung 82% | NCI-H226 lung 102% | NCI-H322M lung 105% | HOP-62 NSCLC 76.6% | NCI-H460 lung 110% | HOP-92 NSCLC 91.2% | NCI-H522 lung 58.5% | A549/ATCC NSCLC 83.3% | 786-0 renal 88.7% | COLO 205 colon 100%

CCNC(=O)C#Cc1ccc2c(C(=Nc3ccc(CN(C)C)cc3)c3ccccc3)c(O)[nH]c2c1
active: HOP-62 NSCLC 4.11% | HOP-92 NSCLC -66.8% | A549/ATCC NSCLC 6.49% | COLO 205 colon -41%
inactive: NCI-H23 lung 14% | NCI-H226 lung 38.6% | NCI-H322M lung 14.4% | NCI-H460 lung 16.5% | NCI-H522 lung 48.9% | 786-0 renal 24.2%

Cc1cc(-c2cc(OC(=O)c3ccccc3)ccc2Cl)cc2nnc(Nc3ccc(OCCN4CCCC4)cc3)nc12
inactive: NCI-H23 lung 78.9% | NCI-H226 lung 78.6% | NCI-H322M lung 102% | HOP-62 NSCLC 50.2% | NCI-H460 lung 81.6% | HOP-92 NSCLC 40.8% | NCI-H522 lung 49.2% | A549/ATCC NSCLC 69.4% | 786-0 renal 98.9% | COLO 205 colon 62.8%
